A structure can be active in one record and inactive in another. Active and inactive are the calls of the source. How the source made its calls: active means hit-call score of the fitted dose curve at least 0.9, where 1 is the maximum; inactive means score below 0.9.

A short description of this experiment: ATG_GLI_CIS: Attagene CIS-FACTORIAL HepG2 Assay for human Zinc Finger Protein GLI1 (AID 2282945). The settings on record: HepG2, Attagene cis-factorial reporter mRNA, GLI element; actives raise or lower the signal. Here is the method:
ATG_CIS is a cell-based, multiplexed-readout assay that uses HepG2, a human liver cell line, with measurements taken at 24 hours after chemical dosing in a 24-well plate.ATG_GLI_CIS is one of 52 assay component(s) measured or calculated from the ATG_CIS assay. It is designed to make measurements of mRNA induction, a form of inducible reporter, as detected with fluorescence intensity signals by Reverse transcription polymerase chain reaction (RT-PCR) and Capillary electrophoresis technology.Data from the assay component ATG_GLI_CIS was analyzed into 1 assay endpoint. This assay endpoint, ATG_GLI_CIS, was analyzed with bidirectional fitting relative to DMSO as the negative control and baseline of activity. Using a type of inducible reporter, measures of mRNA for gain or loss-of-signal activity can be used to understand the reporter gene at the transcription factor-level as they relate to the gene GLI1. Furthermore, this assay endpoint can be referred to as a primary readout, because this assay has produced multiple assay endpoints where this one serves a reporter gene function. To generalize the intended target to other relatable targets, this assay endpoint is annotated to the dna binding intended target family, where the subfamily is zinc finger.
Human liver HepG2 cells are transiently transfected with multiple reporter transcription units (MRTUs) in 6-well plates using FuGene 6 reagent (Roche; 3 ml FuGene/1 mg DNA). The MRTU constructs are regulated by a cis-regulating element (promoter). […] A major difference between the CIS and TRANS system is that in CIS activities of endogenous TFs are measured, whereas the TRANS assay evaluates changes in activities of exogenous, chimeric NR-Gal4 proteins. […] At the end of 24 hour incubation, total RNA was isolated using TriZol reagent (Invitrogen). The isolated RNA is then reverse-transcribed using oligo(dT) primer and Mo-MLV reverse transcriptase (Invitrogen) with DNAse I (Ambion) treatment for 30 min. The one-tenth of the produced cDNA was amplified by PCR using Taq DNA polymerase (Invitrogen) and two reporter sequence-specific primers. The PCR products were fluorescently labeled by primer extension with 6-arboxyfluorescein (6-FAM) 5'-labeled reporter sequence-specific primer (2 min at 95 C, 20 s at 68 C and 10 min at 72 C) and these products were digested with 5U of HpaI (New England Biolabs) for 2h at 37 C. The fragments were purified using Qiaquick PCR columns (Qiagen), analyzed on an ABI 3130xL genetic analyzer (Applied Biosystems) with peak positions identified by using a set of X-rhodamine (ROX)-labeled MapMarker1000 molecular weight standards (BioVentures). The raw capillary electrophoresis data was processed using Attagraph software (Attagene).
With `CCCCOC(=O)[C@@H](C)Oc1ccc(Oc2ccc(C(F)(F)F)cn2)cc1`, the compound was called inactive. Same read-out and setting: to `S=C([S-])NCCNC(=S)[S-].[Mn+2]` belongs “inactive”; to `C#CCOC(=O)[C@@H](C)Oc1ccc(Oc2ncc(Cl)cc2F)cc1`, “inactive”. On the same count and under the same terms, to `COc1c(Cl)ccc(Cl)c1C(=O)O` belongs “inactive”. Consider `CC(C)(c1ccc(O)cc1)c1ccc(O)cc1`, for which the half-maximal activity concentration (AC50) is 58.5 µM (active) and the outcome was inactive.

Regarding `CN(C)C(=O)Nc1ccc(Cl)c(Cl)c1`, the compound was called inactive.

Turning to `COC(=O)c1c(Cl)nn(C)c1S(=O)(=O)NC(=O)Nc1nc(OC)cc(OC)n1`, the call was inactive. Turning to `CCOC(=O)[C@H](C)Oc1ccc(Oc2nc3ccc(Cl)cc3o2)cc1`, the outcome was inactive.

In the case of `CCOC(=O)COc1cc(-n2ncc(C(F)(F)F)c(C)c2=O)c(F)cc1Cl`, the outcome was inactive. Same read-out and setting: to `CCCOC(=O)c1ccc(C(=O)OCCC)nc1` belongs “inactive”. Turning to `Oc1ccc(C(c2ccc(O)cc2)C(Cl)(Cl)Cl)cc1`, the result was inactive.

Consider `OB(O)O`, for which the outcome was inactive. On the same count and under the same terms, in the case of `N#CSCSc1nc2ccccc2s1` it was “inactive”; in that of `O=C(Nc1ccc([N+](=O)[O-])cc1Cl)c1cc(Cl)ccc1O`, “inactive”. The same measure, in the same setting: in the case of `CC(C)(C)[C@@H](O)[C@@H](Cc1ccc(Cl)cc1)n1cncn1` it was “inactive”. Take `c1ccc(Nc2ccccc2)cc1`: the compound was classed as inactive.

For the compound `CCCCOCCOCCOCc1cc2c(cc1CCC)OCO2`, the outcome was inactive. On the same count and under the same terms, in the case of `CSC(=O)c1cccc2nnsc12` it was “inactive”; in that of `CCCN(CCC)c1c([N+](=O)[O-])cc(C(F)(F)F)c(N)c1[N+](=O)[O-]`, “inactive”. The same measure, in the same setting: to `CCCCOC(=O)C(C)Oc1ccc(Oc2ccc(C(F)(F)F)cn2)cc1` (stereo not given) belongs “inactive”. Same read-out and setting: to `CC(C)CCCCCCc1ccc(O)cc1` belongs “inactive”. `O=C(c1ccccc1)C1CCCCC1`: the result was inactive. Take `COC(=O)c1ccccc1S(=O)(=O)NC(=O)Nc1nc(OC(F)F)cc(OC(F)F)n1`: the call was inactive. With `C#C[C@]1(O)CC[C@H]2[C@@H]3CCC4=CC(=O)CC[C@@H]4[C@H]3CC[C@@]21CC`, the call was inactive. As for `CC1(C)C(C=C(Cl)Cl)C1C(=O)OCc1cccc(Oc2ccccc2)c1` (stereo not given), the compound was classed as inactive. For the compound `COC(=O)c1cccc(C)c1S(=O)(=O)NC(=O)Nc1nc(OCC(F)(F)F)nc(N(C)C)n1`, the call was inactive.

With `CCCOC(=O)NCCCN(C)C`, the outcome was inactive.

On to `C=CCOC(Cn1ccnc1)c1ccc(Cl)cc1Cl` (stereo not given), for which the result was inactive. On the same count and under the same terms, to `COc1nc(C)nc(NC(=O)NS(=O)(=O)c2ccccc2OCCCl)n1` belongs “inactive”; to `CCC(O)=C1C(=O)CC(C(=O)O)CC1=O` (stereo not given), “inactive”; to `CCOC(=O)C(C)Oc1ccc(Oc2nc3ccc(Cl)cc3o2)cc1` (stereo not given), “inactive”. For the compound `CCNc1nc(N)nc(Cl)n1`, the call was inactive. Take `CCOC(=O)NCCOc1ccc(Oc2ccccc2)cc1`: the result was inactive.

As to `COC(=O)c1ccc(I)cc1S(=O)(=O)NC(=O)Nc1nc(C)nc(OC)n1`, the result was inactive. Turning to `CCOC(=O)c1ccc(O)cc1`, the result was inactive. On to `CCOC(=O)C(C)Oc1ccc(Oc2cnc3cc(Cl)ccc3n2)cc1` (stereo not given), for which the compound was called inactive. On the same count and under the same terms, in the case of `CCCCCOC(=O)COc1cc(N2C(=O)C3=C(CCCC3)C2=O)c(F)cc1Cl` it was “inactive”; in that of `CC(=O)[C@H]1CC[C@H]2[C@@H]3CCC4=CC(=O)CC[C@]4(C)[C@H]3CC[C@]12C`, “inactive”; in that of `CCC(C)OC(=O)N1CCCCC1CCO` (stereo not given), “inactive”.

The AC50 is the concentration at which the activity in the assay is half-maximal.
